# Results published in the supplement of paper PMC8728848.
# Only a selection was taken, and the strongest signals are over-represented in it overall.
# B1: MCI4 (Toxoplasma gondii), Q9XZH7 (protein)
# chain: MRASLPVHLVVCTQLSAVWFGVAKAHGGHRLEPHVPGFLQGFTDITPAGDDVSANVTSSEPAKLDLSCVHSDNKGSRAPTIGEPVPDVSLEQCAAQCKAVDGCTHFTYNDDSKMCHVKEGKPDLYDLTGGKTASRSCDRSCFEQHVSYEGAPDVMTAMVTSQSADCQAACAADPSCEIFTYNEHDQKCTFKGRGFSAFKERGVLGVTSGPKQFCDEGGKLTQEEMEDQISGCIQLSDVGSMTADLEEPMEADSVGACMERCRCDGRCTHFTFNDNTRMCYLKGDKMQLYSSPGDRTGPKSCDSSCFSNGVSYVDDPATDVETVFEISHPIYCQVICAANPLCTVFQWYASEAKCVVKRKGFYKHRKTGVTGVTVGPREFCDFGGSIRDREEADAVGSDDGLNAEATMANSPDFHDEVECVHTGNIGSKAQTIGEVKRASSLSECRARCQAEKECSHYTYNVKSGLCYPKRGKPQFYKYLGDMTGSRTCDTSCLRRGVDYSQGPEVGKPWYSTLPTDCQVACDAEDACLVFTWDSATSRCYLIGSGFSAHRRNDVDGVVSGPYTFCDNGENLQVLEAKDTE
# B2: ConA (Canavalia ensiformis), P02866 (protein)
# chain: MAISKKSSLFLPIFTFITMFLMVVNKVSSSTHETNALHFMFNQFSKDQKDLILQGDATTGTDGNLELTRVSSNGSPQGSSVGRALFYAPVHIWESSAVVASFEATFTFLIKSPDSHPADGIAFFISNIDSSIPSGSTGRLLGLFPDANVIRNSTTIDFNAAYNADTIVAVELDTYPNTDIGDPSYPHIGIDIKSVRSKKTAKWNMQNGKVGTAHIIYNSVDKRLSAVVSYPNADSATVSYDVDLDNVLPEWVRVGLSASTGLYKETNTILSWSFTSKLKSNEIPDIATVV
# Tests used:
# Assay in all cases: glycan array binding signal (z-score within array); higher = stronger binding
# Conditions in all cases: glycan notation: IUPAC condensed, linker removed
# [1] = target: Fuc(a1-2)Gal(b1-3)GalNAc(b1-3)Gal(a1-4)Gal(b1-4)Glc
# How it was run: (§1)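 The Consortium for Functional Glycomics database supplied 3228 glycan arrays, of which those lacking an available protein sequence were dropped. The binding signal, a within-array Z-score, was averaged across arrays of the same protein sequence and across linkers. Negative scores can be read as non-binding.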
# Fuc(a1-2)Gal(b1-4)GlcNAc = target: Fuc(a1-2)Gal(b1-4)GlcNAc
# How it was run: as §1
# [2] = target: Fuc(a1-2)Gal(b1-4)GlcNAc(b1-3)Gal(b1-4)GlcNAc
# How it was run: as §1
# [3] = target: Fuc(a1-2)[Gal(a1-3)]Gal(b1-4)Glc
# How it was run: as §1
# [4] = target: Fuc(a1-2)[Gal(a1-4)]Gal(b1-4)GlcNAc
# How it was run: as §1
# [5] = target: Fuc(a1-2)[GalNAc(a1-3)]Gal(b1-4)GlcNAc
# How it was run: as §1
# [6] = target: Fuc(a1-3)[Gal(b1-4)]GlcNAc(b1-2)Man(a1-6)[Gal(b1-4)GlcNAc(b1-2)Man(a1-3)]Man(b1-4)GlcNAc(b1-4)GlcNAc
# How it was run: as §1
# [7] = target: Fuc(a1-3)[Gal3S(b1-4)]GlcNAc6S
# How it was run: as §1
# Gal(b1-3)Gal(b1-4)GlcNAc = target: Gal(b1-3)Gal(b1-4)GlcNAc
# How it was run: as §1
# Gal(b1-4)Glc6S = target: Gal(b1-4)Glc6S
# How it was run: as §1
# [8] = target: Gal(b1-4)GlcNAc(b1-2)Man(a1-3)[Gal(b1-4)GlcNAc(b1-2)Man(a1-6)]Man(b1-4)GlcNAc(b1-4)GlcNAc
# How it was run: as §1
# [9] = target: Gal(b1-4)GlcNAc(b1-3)[Gal(b1-4)GlcNAc(b1-6)]Gal(b1-4)GlcNAc
# How it was run: as §1
# [10] = target: Gal(b1-4)GlcNAc(b1-6)[Gal(b1-3)]GalNAc
# How it was run: as §1
# [11] = target: Gal3S(b1-4)[Fuc(a1-3)]Glc
# How it was run: as §1
# Gal3S6S(b1-4)GlcNAc6S = target: Gal3S6S(b1-4)GlcNAc6S
# How it was run: as §1
# GlcNAc(b1-3)GalNAc = target: GlcNAc(b1-3)GalNAc
# How it was run: as §1
# [12] = target: GlcNAc(b1-3)[GlcNAc(b1-4)][GlcNAc(b1-6)]GlcNAc
# How it was run: as §1
# [13] = target: Man(a1-2)Man(a1-3)[Man(a1-2)Man(a1-6)]Man
# How it was run: as §1
# [14] = target: Neu5Ac(a2-3)Gal(b1-4)GlcNAc(b1-3)Gal(b1-4)[Fuc(a1-3)]GlcNAc
# How it was run: as §1
# [15] = target: Neu5Ac(a2-8)Neu5Ac(a2-8)Neu5Ac
# How it was run: as §1
# [16] = target: Fuc(a1-2)Gal(b1-3)GlcNAc(b1-3)[Neu5Ac(a2-6)Gal(b1-4)GlcNAc(b1-6)]Gal(b1-4)Glc
# How it was run: as §1
# [17] = target: Fuc(a1-2)Gal(b1-4)[Fuc(a1-3)]GlcNAc(b1-2)Man(a1-3)[Fuc(a1-2)Gal(b1-4)[Fuc(a1-3)]GlcNAc(b1-2)Man(a1-6)]Man(b1-4)GlcNAc(b1-4)GlcNAc
# How it was run: as §1
# [18] = target: Fuc(a1-2)[GalNAc(a1-3)]Gal(b1-3)GalNAc(a1-3)[Fuc(a1-2)]Gal(b1-4)GlcNAc
# How it was run: as §1
# [19] = target: Fuc(a1-2)[GalNAc(a1-3)]Gal(b1-3)GlcNAc
# How it was run: as §1
# [20] = target: Fuc(a1-3)[Gal(b1-4)]Glc6S
# How it was run: as §1
# [21] = target: Gal(b1-3)Gal(b1-4)GlcNAc(b1-2)Man(a1-3)[Gal(b1-3)Gal(b1-4)GlcNAc(b1-2)Man(a1-6)]Man(b1-4)GlcNAc(b1-4)GlcNAc
# How it was run: as §1
# [22] = target: Gal(b1-3)[Fuc(a1-4)]GlcNAc
# How it was run: as §1
# [23] = target: Gal(b1-3)[Neu5Ac(a2-6)]GalNAc
# How it was run: as §1
# Gal(b1-4)GlcNAc = target: Gal(b1-4)GlcNAc
# How it was run: as §1
# [24] = target: Gal(b1-4)GlcNAc(b1-2)Man(a1-3)Man(b1-4)GlcNAc(b1-4)GlcNAc
# How it was run: as §1
# [25] = target: Gal(b1-4)GlcNAc(b1-2)Man(a1-3)[GlcNAc(b1-2)Man(a1-6)]Man(b1-4)GlcNAc(b1-4)GlcNAc
# How it was run: as §1
# [26] = target: Gal(b1-4)GlcNAc(b1-2)[Gal(b1-4)GlcNAc(b1-4)]Man(a1-3)[GlcNAc(b1-4)][Gal(b1-4)GlcNAc(b1-2)Man(a1-6)]Man(b1-4)GlcNAc(b1-4)GlcNAc
# How it was run: as §1
# [27] = target: Gal(b1-4)GlcNAc(b1-2)[Gal(b1-4)GlcNAc(b1-4)]Man(a1-3)[GlcNAc(b1-4)][Gal(b1-4)GlcNAc(b1-2)[Gal(b1-4)GlcNAc(b1-6)]Man(a1-6)]Man(b1-4)GlcNAc(b1-4)GlcNAc
# How it was run: as §1
# [28] = target: Gal(b1-4)GlcNAc(b1-2)[Gal(b1-4)GlcNAc(b1-6)]Man(a1-6)[GlcNAc(b1-4)][Gal(b1-4)GlcNAc(b1-2)Man(a1-3)]Man(b1-4)GlcNAc(b1-4)GlcNAc
# How it was run: as §1
# [29] = target: Gal(b1-4)GlcNAc(b1-3)GalNAc
# How it was run: as §1
# [30] = target: Gal(b1-4)GlcNAc(b1-3)[Gal(b1-4)GlcNAc(b1-6)]GalNAc
# How it was run: as §1
# [31] = target: GalNAc(a1-3)GalNAc(b1-3)Gal(a1-4)Gal(b1-4)Glc
# How it was run: as §1
# [32] = target: GlcNAc(b1-2)Man(a1-3)[GlcNAc(b1-4)][GlcNAc(b1-2)Man(a1-6)]Man(b1-4)GlcNAc(b1-4)GlcNAc
# How it was run: as §1
# [33] = target: GlcNAc(b1-3)[GlcNAc(b1-6)]GlcNAc(b1-4)GlcNAc
# How it was run: as §1
# [34] = target: GlcNAc(b1-4)[GlcNAc(b1-6)]GalNAc
# How it was run: as §1
# [35] = target: GlcNAc6S(b1-3)Gal(b1-4)GlcNAc
# How it was run: as §1
# [36] = target: Man(a1-2)Man(a1-2)Man(a1-6)[Man(a1-3)]Man
# How it was run: as §1
# [37] = target: Man(a1-2)Man(a1-3)[Man(a1-2)Man(a1-6)]Man(a1-6)[Man(a1-2)Man(a1-2)Man(a1-3)]Man
# How it was run: as §1
# [38] = target: Man(a1-2)Man(a1-3)[Man(a1-2)Man(a1-6)]Man(a1-6)[Man(a1-2)Man(a1-2)Man(a1-3)]Man(b1-4)GlcNAc(b1-4)GlcNAc
# How it was run: as §1
# [39] = target: Man(a1-2)Man(a1-6)[Man(a1-3)]Man(a1-6)[Man(a1-2)Man(a1-2)Man(a1-3)]Man
# How it was run: as §1
# [40] = target: Man(a1-2)Man(a1-6)[Man(a1-3)]Man(a1-6)[Man(a1-2)Man(a1-2)Man(a1-3)]Man(b1-4)GlcNAc(b1-4)GlcNAc
# How it was run: as §1
binder,measurement,setting,value
B1,glycan array binding signal (z-score),[1],-0.22
same,glycan array binding signal (z-score),Fuc(a1-2)Gal(b1-4)GlcNAc,-0.204
same,glycan array binding signal (z-score),[2],-0.214
same,glycan array binding signal (z-score),[3],-0.206
same,glycan array binding signal (z-score),[4],-0.203
same,glycan array binding signal (z-score),[5],-0.21
same,glycan array binding signal (z-score),[6],-0.201
same,glycan array binding signal (z-score),[7],-0.225
same,glycan array binding signal (z-score),Gal(b1-3)Gal(b1-4)GlcNAc,5.93
same,glycan array binding signal (z-score),Gal(b1-4)Glc6S,5.04
same,glycan array binding signal (z-score),[8],4.68
same,glycan array binding signal (z-score),[9],7.5
same,glycan array binding signal (z-score),[10],5.16
same,glycan array binding signal (z-score),[11],-0.213
same,glycan array binding signal (z-score),Gal3S6S(b1-4)GlcNAc6S,-0.228
same,glycan array binding signal (z-score),GlcNAc(b1-3)GalNAc,-0.203
same,glycan array binding signal (z-score),[12],-0.202
same,glycan array binding signal (z-score),[13],-0.213
same,glycan array binding signal (z-score),[14],-0.217
same,glycan array binding signal (z-score),[15],-0.217
B2,glycan array binding signal (z-score),[1],-0.286
same,glycan array binding signal (z-score),[16],-0.189
same,glycan array binding signal (z-score),[17],-0.056
same,glycan array binding signal (z-score),[3],-0.278
same,glycan array binding signal (z-score),[18],-0.245
same,glycan array binding signal (z-score),[19],-0.279
same,glycan array binding signal (z-score),[20],-0.245
same,glycan array binding signal (z-score),[21],0.087
same,glycan array binding signal (z-score),[22],-0.274
same,glycan array binding signal (z-score),[23],-0.129
same,glycan array binding signal (z-score),Gal(b1-4)GlcNAc,-0.225
same,glycan array binding signal (z-score),[24],-0.192
same,glycan array binding signal (z-score),[25],0.311
same,glycan array binding signal (z-score),[26],-0.211
same,glycan array binding signal (z-score),[27],-0.196
same,glycan array binding signal (z-score),[28],-0.24
same,glycan array binding signal (z-score),[29],-0.228
same,glycan array binding signal (z-score),[9],-0.208
same,glycan array binding signal (z-score),[30],-0.214
same,glycan array binding signal (z-score),[31],-0.201
same,glycan array binding signal (z-score),[32],-0.108
same,glycan array binding signal (z-score),[33],-0.317
same,glycan array binding signal (z-score),[34],-0.264
same,glycan array binding signal (z-score),[35],-0.088
same,glycan array binding signal (z-score),[36],4.9
same,glycan array binding signal (z-score),[13],3.94
same,glycan array binding signal (z-score),[37],7.48
same,glycan array binding signal (z-score),[38],3.33
same,glycan array binding signal (z-score),[39],7.39
same,glycan array binding signal (z-score),[40],4.46
